Many of the other results were omitted from the sample, so hits are more common in it than they were.
Pf Dd2 inh: Plasmodium falciparum Dd2 growth inhibition; 4.3% of 120,000 active; Potency, µM (top dose mostly 28.9 µM), inactives show top-dose activity, negative = inhibition, usual class: inhibitors; P. falciparum Dd2 growth, SYBR Green, 72 h; AID 1347417; active = well fitted inhibition curve with a large enough effect;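 also: plate controls were DMSO vehicle for no effect and reference drug for full effect; nearly all actives have a fitted effect of over 65% in size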
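Infected erythrocytes (Dd2, 0.3% parasitemia, 2.5% hematocrit final) are added to compound in RPMI-1640/Albumax II medium, grown 72 h at 37C in low oxygen, then lysed with saponin/Triton-X containing SYBR Green and read by fluorescence.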
Starred values were filed as active, the others as inactive; i = inactive; [ ] = dose if it differs, or a comment. Potency is read from the fitted curve at half-maximal effect.

SMILES | Pf Dd2 inh
COc1ccc(-c2nnc(C[C@@H]3C[C@@H](C(C)C)[C@H](CN4CCN(CCO)CC4)C=C3C)o2)cc1 | -33.2%
Cc1ccc(Cn2ccnc2SCC(=O)NCc2ccccc2)cc1 | i
CN(C)C(=O)N1CCC2(CC1)CN(C(=O)c1cccc3[nH]ccc13)Cc1ccccc1O2 | -27.5%
O=C1NCCCCCCN(C(=O)Cc2cccc(F)c2)[C@H]2CCC[C@@H]12 | -1.2%
COc1ccccc1CN1CCCC(CN(CCN(C)C)C(=O)c2cc(C(C)C)no2)C1 (centres undefined) | i
CC1=NOC2(CCN(C(=O)c3ccc4c(c3)OCO4)C2)C1 (centres undefined) | -10.5%[44.1 µM]
CC(=O)N1CCN(c2nc(-c3c(C)noc3C)cc3cc(CN(C)C)oc23)CC1 | 7.94µM*
O=C(C1CC1)N1CCc2cc(Br)cc(S(=O)(=O)N3CCN(c4cccc(Cl)c4)CC3)c21 | -6.8%
Cc1ccc(C2Cn3nnc(C(=O)NCc4ccc(F)cc4)c3CO2)cc1 (centres undefined) | i
Cc1nn(-c2ccc(C(C)C)cc2)c(C)c1[C@@H]1C=C[C@@H](NCc2ccc(F)cc2)C1 | 3.98µM*
C[C@]1(CO)[C@H]2Cc3sc(NC(=O)c4c(F)cccc4F)nc3[C@@H](CC(=O)O)[C@]2(C)CC[C@H]1O | -3.8%
O=C(CCC1CCN(C(=O)c2ccccc2Cl)CC1)N1CCc2ccccc2C1 | -16.5%
Cc1occc1C(=O)N1CCC2(CCCN(CC3CCCCC3)C2=O)C1 (centres undefined) | -9.0%
CCOC(=O)C1(Cc2ccccc2C(F)(F)F)CCN(C(=O)c2ccc[n+]([O-])c2)CC1 | -11.0%
O=C([C@@H]1C[C@H](Oc2cccnc2)CN1C(=O)CC1CCCCC1)N1CCOCC1 | 2.0%
CN(Cc1cccn1C)C(=O)Cc1ccc(F)cc1 | 10.9%[44.1 µM]
O=C(c1ccc(Cl)cc1Cl)N1CCN(c2cc(-c3cccs3)[nH]n2)CC1 | -4.4%
CCCN1CCN(C(=O)C2(c3ccc(NC(=O)C4CC4)cc3)CCCCC2)CC1 | i
CCOc1ccc(Nc2nc(C)c(NC(=O)c3cccc(OC)c3)c(Nc3ccc(OCC)cc3)n2)cc1 | -10.6%
CCOc1ccccc1CNC(=O)CC1CCOCC1 | 52.7%
COc1ccc(C2Cn3nnc(C(=O)NC4CCCCCCC4)c3CO2)cc1 (centres undefined) | 8.91µM*
CC(C)c1cccc(-c2cc(NCc3ccccn3)nc3[nH]ccc23)n1 | 8.91µM*
O=C1[C@H]2CN(Cc3cccc(F)c3)C[C@H]2C(=O)N1Cc1ccc2c(c1)OCO2 | i
Cc1cccc(N(C)c2nc3ccc(C)cc3n3cnnc23)c1 | 11.3%
COc1ccc(-c2nn(C)c3sc(C(=O)N4CCN(c5ccccc5F)CC4)cc23)cc1OC | -11.3%
SMILES | Pf Dd2 inh
CC(=O)N1C[C@@H](C(=O)N2CCN(c3ncccn3)CC2)[C@H](c2nc(C)no2)C1 | -4.9%
CC(C)(C)NC(=O)C[C@@H]1CCNC[C@@H]1Cc1cc(-c2ccc(C(C)(C)C)cc2)on1 | 3.98µM*
COc1cccc(C(=O)N2CCC(n3cc(-c4nc(-c5ccccc5)no4)nn3)CC2)c1 | -6.9%
Cc1ncc(CN2CCC3(CC2)CCN(Cc2ccoc2)CC3CO)n1C (centres undefined) | 8.4%
COc1cc2nc(Nc3ccc(C)c(C)c3)nc(N)c2cc1OC | 0.1µM*
CCOc1ccccc1NC(=O)Cn1c(=O)ccc2cc(S(=O)(=O)N3CCC(C)CC3)ccc21 | 12.6µM*
CCOC(=O)c1cnc2c(ccc3ccccc32)c1Nc1ccccc1OCC | 30.4%
CCOc1ccccc1NC(=O)N1CCC(N2CCN(Cc3ccccc3)C(=O)C2=O)CC1 | 9.5%[5.79 µM]
CCOC(=O)c1nc(Nc2ccc(OC)cc2)c2ccccc2n1 | 20.2%
CCCCN1C(=O)c2[nH]nc(-c3ccccc3O)c2C1c1ccc(OCc2ccccc2)cc1 (centres undefined) | 1.41µM*
Cc1nc2c(c(C)nn2-c2ccccc2)c(C)c1CCC(=O)NCc1ccccc1 | -27.3%
c1ccc2sc([C@H]3CCN(Cc4ccc5c(c4)OCO5)C3)nc2c1 | i
Cc1ccc(CC(=O)N2CCC[C@H]2c2nc(-c3ccccc3Cl)no2)cc1 | i
c1ccc(-c2ccc3ncc(Nc4cnccn4)n3n2)cc1 | i
CCO[C@H]1C[C@@H](O)C12CCN(c1ccnc(OC)c1C#N)CC2 | -29.4%
CN1C(=O)c2cccn2CC1CNC(=O)c1cccn1C (centres undefined) | -0.5%
C[C@]1(CO)[C@H]2Cc3sc(NC(=O)C4CCC4)nc3[C@@H](CC(=O)N3CCOCC3)[C@]2(C)CC[C@H]1O | i
CC1=C[C@@H](CN2CCN(c3ncccn3)CC2)[C@H](C(C)C)C[C@H]1Cc1nnc(-c2cncn2C)o1 | -5.8%
O=C1NCCCCCN(C(=O)Cc2cccc(F)c2)[C@@H]2CCCC[C@H]12 | i
CCn1nc(C)c(CCN(C)C(=O)Cn2nc3n(c2=O)CCC(N)CC3)c1C (centres undefined) | i
O=C(NCc1ccc(F)cc1)c1nc(-c2ccc(Cl)cc2Cl)c2ccccn12 | -14.5%

Compound activity: PubChem, National Center for Advancing Translational Sciences (NCATS)
